The target in test [1] is Lysosomal acid glucosylceramidase (Homo sapiens) (UniProt P04062). Kind of test: Glucocerebrosidase-p2 (AID 348; in the data active = potency below about 10 µM; note: potency is the fitted concentration of half-maximal effect). The following applies: purified GBA, blue fluorogenic substrate, 40 min. The method in brief:
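Compounds titrated from 0.6 nM upwards against 0.2 nM enzyme in pH 5.9 citric acid/KH2PO4, taurocholate, tween-20; blue fluorogenic substrate 80 uM, 40 min room temperature, stopped and read Ex 365/Em 440 for AC50.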

Test [2] in a line: AP1 Signaling Pathway (AID 357).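 Note: ME-180 reporter cells stimulated with EGF at its EC50 level; % is set by controls: 0 for no effect and ±100 for the full control effect.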 The following applies: ME-180 AP-1-bla reporter, EGF-induced, beta-lactamase ratio, 5 h; at 7.69 µM (top of the series) unless noted. The method in brief:
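First, ME-180 AP-1-bla cells were cultured overnight at 37 °C in low-serum Opti-MEM. Next, titrated compounds with EC50 EGF were incubated 5 hours. Finally, CCF4 was added for 2.5 hours and the 460/530 nm ratio recorded.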

The target of test [3] is Cytochrome P450 1A2 (Homo sapiens) (UniProt P05177). Kind of test: p450-cyp1a2 (AID 410; calls by dose curve; note: potency is the fitted concentration of half-maximal effect). The following applies: recombinant CYP1A2, luciferin-ME demethylation, luminescence; series mostly up to 11.4 µM. An outline of the steps: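 Inhibition was calculated relative to 57 uM furafylline (full inhibition). The reaction used human CYP1A2 at 20nM with Luciferin-ME at its Km, 100uM, driven by an NADPH-regenerating system for 60 min at room temperature.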
Chain of Cytochrome P450 1A2 (Homo sapiens) (P05177 whole entry, looked up): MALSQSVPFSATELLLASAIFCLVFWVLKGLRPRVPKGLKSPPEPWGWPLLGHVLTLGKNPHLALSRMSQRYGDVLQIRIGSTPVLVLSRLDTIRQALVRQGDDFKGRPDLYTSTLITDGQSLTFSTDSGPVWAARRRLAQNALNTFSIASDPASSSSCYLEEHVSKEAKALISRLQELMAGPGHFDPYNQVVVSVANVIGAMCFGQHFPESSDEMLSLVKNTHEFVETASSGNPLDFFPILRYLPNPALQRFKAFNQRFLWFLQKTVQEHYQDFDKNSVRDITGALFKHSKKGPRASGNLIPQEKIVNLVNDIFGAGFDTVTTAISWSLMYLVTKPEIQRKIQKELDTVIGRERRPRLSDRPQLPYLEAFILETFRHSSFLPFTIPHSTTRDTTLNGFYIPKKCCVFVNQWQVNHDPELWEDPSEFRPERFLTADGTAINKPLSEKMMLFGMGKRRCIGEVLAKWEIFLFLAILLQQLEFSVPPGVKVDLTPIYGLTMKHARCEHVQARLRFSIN

Test [4] is described as follows: NFAT Signaling Pathway (AID 444).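 Note: carbachol stimulus at about its EC50 of 1 µM final; % is set by controls: 0 for no effect and ±100 for the full control effect.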 The following applies: Jurkat NFAT-bla M1, carbachol, beta-lactamase ratio, 5 h; at 7.69 µM (top of the series) unless noted. The method in brief: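 Read-out: CCF4 FRET ratio (460 nm/530 nm) after 1 h RT dye loading, used for %activity and AC50 from titration series. Cells: Jurkat NFAT-β-lactamase/M1 line, treated with compound plus 1 uM carbachol for 5 h, 37 °C.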

Test [5] is described as follows: Stat Signaling Pathway (AID 446).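 Note: ME-180 cervical cancer cells given 40 pM IL-6 alongside compound; SIE-controlled beta-lactamase reporter measured as 460/530 nm FRET emission ratio; % is set by controls: 0 for no effect and ±100 for the full control effect.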 The following applies: ME-180 (cervical carcinoma) SIE beta-lactamase reporter, IL-6 stimulated, 5 h; at 7.69 µM (top of the series) unless noted. The method in brief:
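ME-180 cells carrying a SIE-driven beta-lactamase reporter are stimulated with 40 pM IL-6 for 5 h at 37C in the presence of compound. The 460/530 nm FRET substrate ratio is read after 2.5 h at RT. Data are normalised to 300 pM IL-6 and to 125 nM JAK inhibitor controls.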

For test [6], the target named is Glucocorticoid receptor (Homo sapiens) (UniProt P04150). Kind of test: GR-GFP Redistribution (AID 450;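 active = compounds whose dose series gives a full or clear partial fitted curve of increased nuclear translocation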; note: potency is the fitted concentration of half-maximal effect). The following applies: U2OS GR-GFP nuclear translocation, laser cytometry, 2 h.
Chain of Glucocorticoid receptor (Homo sapiens) (P04150 whole entry, looked up): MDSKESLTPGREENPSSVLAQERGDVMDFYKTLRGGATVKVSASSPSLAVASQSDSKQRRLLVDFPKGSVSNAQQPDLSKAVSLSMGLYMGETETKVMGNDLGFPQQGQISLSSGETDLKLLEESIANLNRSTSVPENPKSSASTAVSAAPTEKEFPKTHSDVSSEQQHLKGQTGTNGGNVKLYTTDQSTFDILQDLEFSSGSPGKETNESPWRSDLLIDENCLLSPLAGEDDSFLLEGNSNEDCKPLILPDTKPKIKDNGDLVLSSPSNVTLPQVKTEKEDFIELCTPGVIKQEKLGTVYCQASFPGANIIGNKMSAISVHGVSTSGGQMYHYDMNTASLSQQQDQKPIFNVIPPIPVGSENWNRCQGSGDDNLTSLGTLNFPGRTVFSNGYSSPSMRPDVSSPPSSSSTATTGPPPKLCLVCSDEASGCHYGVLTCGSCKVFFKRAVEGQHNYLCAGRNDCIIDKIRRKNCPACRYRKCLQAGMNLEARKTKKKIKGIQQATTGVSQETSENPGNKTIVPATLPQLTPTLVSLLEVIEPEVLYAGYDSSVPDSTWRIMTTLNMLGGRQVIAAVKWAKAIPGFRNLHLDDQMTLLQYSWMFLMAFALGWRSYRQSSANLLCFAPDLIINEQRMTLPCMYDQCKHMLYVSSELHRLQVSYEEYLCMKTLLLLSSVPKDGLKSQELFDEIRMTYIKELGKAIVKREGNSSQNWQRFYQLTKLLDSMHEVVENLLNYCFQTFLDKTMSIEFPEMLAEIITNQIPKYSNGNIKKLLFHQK
For test [7] the target is unchanged. Kind of test: GR-EFC Redistribution (AID 451; calls by dose curve; note: potency is the fitted concentration of half-maximal effect). The following applies: CHO-K1 GR-EFC translocation, beta-gal luminescence, 2 h. The method in brief:
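Translocation of GR-ED fusion to nuclear EA restores b-gal, read by luminescence after 1 h room-temperature detection. Engineered CHO-K1 biosensor cells, 1,000/well, exposed 2 h at 37 C to titrations up to 46 uM final.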

The target of test [8] is Mitogen-activated protein kinase 10 (Mus musculus) (UniProt Q61831). Kind of test: JNK3 AlphaScreen Assay (AID 530).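 Note: kinase came from lysate of stimulated human HepG2 cells; signal reports phosphorylation of biotinylated GST-cJun 1-79 at Ser73 with 10 µM ATP; % is set by controls: 0 for no effect and ±100 for the full control effect.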 The following applies: JNK3 lysate, c-Jun phosphorylation; series mostly up to 57.1 µM. The method in brief:
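Room-temperature AlphaScreen kinase assay; pre-activated HepG2 lysate as JNK3 source, biotin-GST-cJun(1-79) substrate, 10 uM ATP, compound 15 min preincubation.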

The target in test [9] is 3',5'-cyclic-AMP phosphodiesterase 4B (Homo sapiens) (UniProt Q07343). Put plainly: qHTS Assay for Inhibitors of PDE-IV (AID 607; active = well fitted activation curve with a large enough effect in the main read-out, with a control signal flat, not every such curve was filed as active; note: % of control where 0% means no effect). The following applies: HEK293 ACTOne CNG channel cells, membrane potential fluorescence; series mostly up to 22.9 µM. An outline of the steps: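 HEK293 ACTOne cells with CNG channel (1000/well), endogenous PDE4; membrane potential dye, compounds up to 22.9 uM final. Fluorescence Ex 535/Em 590; RO 20-1724 (100 uM final) as reference.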
Chain of 3',5'-cyclic-AMP phosphodiesterase 4B (Homo sapiens) (Q07343 whole entry, looked up): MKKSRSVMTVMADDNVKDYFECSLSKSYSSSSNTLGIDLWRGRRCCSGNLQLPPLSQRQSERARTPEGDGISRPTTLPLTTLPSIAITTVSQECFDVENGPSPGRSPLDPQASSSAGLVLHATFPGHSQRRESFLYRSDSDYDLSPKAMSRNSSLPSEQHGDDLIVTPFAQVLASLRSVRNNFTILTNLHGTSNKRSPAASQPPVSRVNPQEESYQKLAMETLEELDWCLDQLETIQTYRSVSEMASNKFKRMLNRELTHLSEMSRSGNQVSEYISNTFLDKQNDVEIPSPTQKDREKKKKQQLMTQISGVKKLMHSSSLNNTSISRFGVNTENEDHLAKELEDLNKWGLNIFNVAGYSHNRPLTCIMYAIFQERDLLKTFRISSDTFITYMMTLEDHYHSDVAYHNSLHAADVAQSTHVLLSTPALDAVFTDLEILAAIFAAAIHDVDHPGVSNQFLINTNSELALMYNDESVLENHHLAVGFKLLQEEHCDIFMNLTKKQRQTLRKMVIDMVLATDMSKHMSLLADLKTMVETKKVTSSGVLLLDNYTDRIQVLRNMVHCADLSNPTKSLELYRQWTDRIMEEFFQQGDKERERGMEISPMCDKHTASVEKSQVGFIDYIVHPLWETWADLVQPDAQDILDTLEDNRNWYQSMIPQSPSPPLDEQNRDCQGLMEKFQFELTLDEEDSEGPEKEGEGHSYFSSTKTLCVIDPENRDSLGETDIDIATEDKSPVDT

The target in test [10] is Cytochrome P450 3A4 (Homo sapiens) (UniProt P08684). Put plainly: qHTS Assay for Activators of Cytochrome P450 3A4 (AID 885; active = well fitted curve in the direction sought with a large enough effect; an effect the other way counts as inactive or inconclusive; note: nearly all actives have a fitted effect of over 65% in size). The following applies: recombinant CYP3A4, Luciferin-PPXE luminescence, 60 min; series mostly up to 57.1 µM. An outline of the steps:
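Human CYP3A4 (20 nM) with Luciferin-PPXE at 25 uM (its KM) in 200 mM KPO4; 10 min compound preincubation, then NADPH regeneration and 60 min reaction at RT. Luciferin read by luminescence; normalized to 57 uM ketoconazole full inhibition.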
In general terms: qHTS replaces the single test concentration by a dilution series.

For test [11], the target named is Cytochrome P450 2C19 (Homo sapiens) (UniProt P33261). Kind of test: qHTS Assay for Inhibitors and Substrates of Cytochrome P450 2C19 (AID 899; active = well fitted curve in the direction sought with a large enough effect; an effect the other way counts as inactive or inconclusive; note: % is set by controls: 0 for no effect and ±100 for the full control effect; nearly all actives have a fitted effect of over 60% in size). The following applies: recombinant CYP2C19, luciferin-H EGE luminescence; series mostly up to 11.4 µM. An outline of the steps:
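5nM enzyme + 10uM Luciferin-H EGE (=KM), 50mM KPO4; cpd pin-transferred, 10 min 37C; NADPH regen, 60 min 37C; stopped w/ luciferin detection reagent, 20 min; luminescence. Normalized to 57uM ketoconazole (AC100).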

Each structure is given as a SMILES string. Values without a mark were called inactive. Records with an inconclusive call do not appear. Calls of active or inactive are those of the source. Unless noted, calls come from the whole dose curve; as a rule, active = well fitted curve in either direction with a large enough effect (not every such curve was filed as active); inconclusive = small, poorly fitted or top-dose-only effect, or another doubt; inactive = flat fitted curve, though single readings scatter.

Chain of Lysosomal acid glucosylceramidase (Homo sapiens) (P04062 whole entry, looked up): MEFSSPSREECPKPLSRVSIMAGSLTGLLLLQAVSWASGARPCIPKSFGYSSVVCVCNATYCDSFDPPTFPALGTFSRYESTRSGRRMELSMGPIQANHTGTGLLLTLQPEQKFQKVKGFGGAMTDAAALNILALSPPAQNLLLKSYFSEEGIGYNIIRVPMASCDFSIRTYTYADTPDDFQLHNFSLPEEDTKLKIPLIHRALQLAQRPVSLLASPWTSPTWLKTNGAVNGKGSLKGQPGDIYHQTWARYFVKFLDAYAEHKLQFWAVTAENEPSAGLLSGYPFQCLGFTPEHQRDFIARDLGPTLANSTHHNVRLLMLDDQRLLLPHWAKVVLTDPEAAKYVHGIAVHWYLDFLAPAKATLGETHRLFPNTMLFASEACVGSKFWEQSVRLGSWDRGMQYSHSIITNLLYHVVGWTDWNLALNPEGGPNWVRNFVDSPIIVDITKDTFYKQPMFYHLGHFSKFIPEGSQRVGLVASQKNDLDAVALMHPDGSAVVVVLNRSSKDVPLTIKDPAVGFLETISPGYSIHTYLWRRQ
Chain of Cytochrome P450 3A4 (Homo sapiens) (P08684 whole entry, looked up): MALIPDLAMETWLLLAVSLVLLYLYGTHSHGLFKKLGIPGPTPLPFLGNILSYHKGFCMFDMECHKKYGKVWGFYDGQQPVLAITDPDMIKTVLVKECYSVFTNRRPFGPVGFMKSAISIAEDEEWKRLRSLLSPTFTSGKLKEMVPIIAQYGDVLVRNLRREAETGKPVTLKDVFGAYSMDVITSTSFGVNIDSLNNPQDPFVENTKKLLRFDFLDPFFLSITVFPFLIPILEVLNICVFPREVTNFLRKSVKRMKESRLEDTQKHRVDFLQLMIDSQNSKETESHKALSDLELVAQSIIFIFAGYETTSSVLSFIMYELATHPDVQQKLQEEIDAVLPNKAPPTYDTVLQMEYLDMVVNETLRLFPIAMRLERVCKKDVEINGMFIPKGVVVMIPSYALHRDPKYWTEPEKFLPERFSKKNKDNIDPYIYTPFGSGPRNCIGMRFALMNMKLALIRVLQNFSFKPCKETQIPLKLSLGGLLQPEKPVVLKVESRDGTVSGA
Chain of Cytochrome P450 2C19 (Homo sapiens) (P33261 whole entry, looked up): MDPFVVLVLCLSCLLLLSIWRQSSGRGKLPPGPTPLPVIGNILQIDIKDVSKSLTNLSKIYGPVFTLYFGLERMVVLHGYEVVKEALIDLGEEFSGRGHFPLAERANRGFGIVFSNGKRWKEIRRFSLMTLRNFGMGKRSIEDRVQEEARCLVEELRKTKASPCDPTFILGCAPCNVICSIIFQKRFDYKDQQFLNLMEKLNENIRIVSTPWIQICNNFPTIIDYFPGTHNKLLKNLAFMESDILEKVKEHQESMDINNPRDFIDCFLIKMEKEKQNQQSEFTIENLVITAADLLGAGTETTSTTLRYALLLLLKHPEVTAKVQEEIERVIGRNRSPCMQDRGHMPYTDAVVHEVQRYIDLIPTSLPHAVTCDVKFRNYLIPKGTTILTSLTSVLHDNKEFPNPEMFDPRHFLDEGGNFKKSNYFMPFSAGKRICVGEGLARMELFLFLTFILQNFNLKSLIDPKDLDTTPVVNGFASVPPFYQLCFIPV

For the molecule `O=[As](O)(O)c1ccc(N=Nc2ccc(O)cc2)cc1`, the Potency was over 11.4 µM in [1], over 46 µM in test [6] and over 9.22 µM in test [7]. Also, the activity change, negative = inhibition in [2] is 3.33%; in test [4] it was 9.82%; in [8], -2.48% [at 11.4 µM]. Further, the Potency result in test [3] was “inactive”. The activity, negative = inhibition in test [5] is 3.63%. In addition, in [9], the call was inactive.

Turning to `CC(C)(C)C(=O)CP(=O)(O)O`, the Potency in test [1] is over 11.4 µM; in [6] it was over 46 µM; in test [7], over 9.22 µM. Also, the activity change, negative = inhibition was 11.4% in [2], -0.88% in [4] and 5.32% [at 11.4 µM] in test [8]. Also, the Potency result in test [3] was “inactive”. Also, the activity, negative = inhibition in test [5] is -5.75%. Also, in test [9], the result was inactive.

On to `N[C@@H](CSC1c2ccccc2-c2ccccc21)C(=O)O`, for which the Potency in test [1] is over 11.4 µM; in test [3], 2.51 µM (active); in [6], over 46 µM; in test [7] it was over 9.22 µM. The figures for the activity change, negative = inhibition in test [2] and in test [8] were 0.63% and -0.997% [at 11.4 µM], respectively. The activity, negative = inhibition in test [5] is 3%. Moreover, in test [9], the outcome was inactive.

On to `C[C@H](CN(C)C)C(C#N)(c1ccccc1)c1ccccc1`, for which the Potency is over 11.4 µM in test [1], over 46 µM in test [6] and over 9.22 µM in test [7]. In addition, the activity change, negative = inhibition in [2] is 0.906%; in [3], -3.4% [at 2.29 µM]; in test [8], 6.57% [at 11.4 µM]. Moreover, the activity, negative = inhibition in [5] was 4.38%. For the same molecule, the molecule was called inactive in test [9]. Moreover, the activity change, positive = activation in test [10] was -41.5% [at 11.4 µM].

Regarding `CS(=N)(=O)CC[C@H](N)P(=O)(O)O` (some centres undefined), the Potency in test [1] was over 11.4 µM; in test [6], over 46 µM; in test [7] it was over 9.22 µM. Besides, the results for the activity change, negative = inhibition in test [2] and in test [8] were -0.909% and -2.65% [at 11.4 µM], respectively. Further, the Potency entry in test [3] is “inactive”. Moreover, the activity, negative = inhibition in test [5] is 2.22%. Moreover, the result in test [9] was inactive.

For the molecule `CC1(C)CCC(C)(C)c2c1ccc(O)c2Cc1c(O)ccc2c1C(C)(C)CCC2(C)C`, the Potency was over 11.4 µM in test [1], 5.01 µM (active) in test [3], over 46 µM in test [6] and over 9.22 µM in test [7]. Moreover, the activity change, negative = inhibition is -8.54% in test [2] and -1.06% [at 11.4 µM] in [8]. Moreover, in [5], the activity, negative = inhibition was 0.741%. Moreover, in [9], the call was inactive.

For `N[C@@H](CP(=O)(O)O)C(=O)O`, the Potency is over 11.4 µM in test [1], over 46 µM in [6] and over 9.22 µM in test [7]. The values for the activity change, negative = inhibition in [2] and in [8] were 0.329% and 5.7% [at 11.4 µM], respectively. Moreover, the Potency entry in [3] was “inactive”. For the same molecule, in test [5], the activity, negative = inhibition is 2.68%. Further, the outcome in test [9] was inactive.

Turning to `C[n+]1c(/C=C\c2ccc(O)c3ncccc23)[se]c2ccccc21`, the Potency is over 11.4 µM in [1], over 46 µM in test [6] and over 9.22 µM in test [7]. Further, the activity change, negative = inhibition in test [2] is -7.45%; in test [3] it was -22.7% [at 2.29 µM]; in test [8], -13.6% [at 11.4 µM]. Besides, the activity, negative = inhibition in [5] was 13%. Moreover, the molecule was called inactive in [9].

Take `CO[C@H]1[C@H](O)[C@H](O[C@@H]2[C@H](Oc3cccc4c(O)c5c(=O)oc6ccc(C)c7c(=O)oc(c34)c5c67)O[C@@H](C)[C@H](O)[C@H]2O)O[C@@H](C)[C@@H]1O`: the Potency in test [1] was over 11.4 µM; in [6], over 46 µM; in [7], over 9.22 µM. Besides, the activity change, negative = inhibition in [2] is 1.4%; in test [8], 1.22% [at 11.4 µM]. Also, the Potency entry in test [3] is “inactive”. In test [5], the activity, negative = inhibition was 7.37%. In addition, in [9], the call was inactive.

Consider `O=[As](O)(O)c1ccc2nc3cc([As](=O)(O)O)ccc3nc2c1`, for which the Potency was over 11.4 µM in test [1], over 46 µM in [6] and over 9.22 µM in [7]. Moreover, the activity change, negative = inhibition in [2] was 0.372%; in test [4], 20.7%; in [8], -2.18% [at 11.4 µM]. Moreover, the Potency entry in [3] and in test [11] was “inactive” throughout. Also, the activity, negative = inhibition in test [5] was -4.42%. In addition, in test [9], the call was inactive.

With `C[C@@H]1O[C@H](OC2[C@@H](O)[C@H](O)C(O)[C@H](O)[C@H]2O)[C@@H](N)C[C@@H]1N=C(N)C(=O)O` (some centres undefined), the Potency in test [1] was over 11.4 µM; in test [6] it was over 46 µM; in test [7], over 9.22 µM. Also, the activity change, negative = inhibition is -0.614% in test [2], 1.2% [at 2.29 µM] in test [3] and 1.04% [at 11.4 µM] in [8]. The activity, negative = inhibition in test [5] was 8.32%. Moreover, the molecule was classed as inactive in test [9].

`O=S(=O)(O)/C(=C\c1ccccc1)c1ccccc1` (tested in a mixture with another compound): the Potency in test [1] is over 11.4 µM. Also, the activity change, negative = inhibition was 4.77% in [2], -29% [at 2.29 µM] in test [3], 11.5% in test [4] and 4.57% [at 11.4 µM] in [8]. Moreover, in test [5], the activity, negative = inhibition is 7.2%. Also, the molecule was called inactive in [9].

With `N[C@H](Cc1c[nH]c2ccccc12)P(=O)(O)O`, the results for the Potency in [1], in [6] and in [7] were over 11.4 µM, over 46 µM and over 9.22 µM, respectively. For the same molecule, the activity change, negative = inhibition is -3.26% in test [2] and 4.66% [at 11.4 µM] in test [8]. In addition, in test [3], the Potency entry is “inactive”. Further, the activity, negative = inhibition in [5] was -3.09%. Further, in [9], the molecule was called inactive.

Consider `C=C(C)c1ccccc1` (tested in a mixture with another compound), for which, in test [1], the Potency is over 11.4 µM. Moreover, the activity change, negative = inhibition in [2] was -1.01%; in [3] it was -19.6% [at 2.29 µM]; in [4], -21.5%; in test [8] it was -9.26% [at 11.4 µM]. In addition, the activity, negative = inhibition in test [5] is -6.96%. The outcome in test [9] was inactive.

In the case of `Cc1c([C@@H](C)[C@H]2NC[C@H](C)C[C@@H]2O)ccc2c1C[C@@H]1[C@H]2CC=C2C[C@@H](O)CC[C@@]21C`, the Potency in [1] was over 11.4 µM; in [6], over 46 µM; in [7], over 9.22 µM. In addition, the activity change, negative = inhibition was -4.38% in test [2], 1.3% [at 2.29 µM] in test [3] and -0.822% [at 11.4 µM] in test [8]. Also, the activity, negative = inhibition in test [5] was -1.08%. Also, the call in test [9] was inactive. Also, in test [10], the activity change, positive = activation is -38% [at 11.4 µM].

For the origin of these results see PubChem BioAssay (NCATS).
